The supplement of paper PMC6555819

Key:
Assay in all cases: PBM binding z-score (relative to random genomic background probes); higher = stronger binding; sequences stand for … in GC…GCGATTGACAGCGTAGAATGAAGG
[1] = test system: RARb homodimer (NR concentration 270 nM)
Method in brief: (§1)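 Regression normalization was applied to scanned fluorescence from custom Agilent 4×180K protein-binding microarrays. Before scanning, arrays were incubated 1 h with ligand-free nuclear receptor dimers, and binding was detected with antibodies against each partner (one per run). Binding z-scores use the random background probes as reference.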

[2] = test system: RARg:RXRa (NR concentration 270 nM, RXRa partner concentration 90 nM)
Method in brief: as §1

[3] = test system: RARg homodimer (NR concentration 270 nM)
Method in brief: as §1

[4] = test system: RXRa DBDmut IVT, anti-RXR (DBD mutation: RXRa K156A/R161A, NR concentration 90 nM)
Method in brief: as §1

[5] = test system: RXRa homodimer (NR concentration 180 nM)
Method in brief: as §1

[6] = test system: THRa:RXRa (NR concentration 90 nM, RXRa partner concentration 90 nM)
Method in brief: as §1

[7] = test system: THRa homodimer (NR concentration 90 nM)
Method in brief: as §1

[8] = test system: VDR:RXRa (NR concentration 270 nM, RXRa partner concentration 90 nM)
Method in brief: as §1

[9] = test system: VDR homodimer (NR concentration 270 nM)
Method in brief: as §1

Sequence | PBM binding z-score [1] | PBM binding z-score [2] | PBM binding z-score [3] | PBM binding z-score [4] | PBM binding z-score [5] | PBM binding z-score [6] | PBM binding z-score [7] | PBM binding z-score [8] | PBM binding z-score [9]
TCTTGTAGATCAATAGAGGTTAAGACAGTGCGCT | 1.01 | 0.969 | 0.534 | 0.854 | 1.44 | 2.36 | -0.216 | 1.7 | 0.0474
CGTCAAAGTTCAACTAAGGTAACGTAAAGCACGC | 4.51 | 5.92 | 6.41 | 4.68 | 5.28 | 5.33 | 1.93 | 4.74 | 3.26
CATCCAGGGTCAGCTAGGCCAGAGTAGGGACGGC | 3.29 | 4.74 | 4.96 | 1.35 | 4.41 | 3.18 | 1.34 | 3.97 | 1.51
GCTTGTAGATCAAGGCTAAGAAAGACTAAGCTAA | -0.854 | -0.533 | -0.429 | -0.427 | -0.497 | -0.5 | -1.37 | -0.679 | -0.708
TAGCCTAGGTGATGCGGGCCAGTATAGTGTCGGC | -0.307 | -0.331 | -0.372 | -1.62 | -0.304 | -0.285 | -0.885 | -0.796 | -1.22
TAGCCTAGGTCCTGGGCCAGTATACCACGCGAAC | -0.386 | -0.497 | -0.364 | -1.66 | -0.311 | -0.414 | -0.714 | -0.679 | -0.78
ATAGAAAGGTCGACGAGGTGAGTATACACCGTTT | 2.88 | 3.98 | 3.86 | 1.03 | 4.18 | 3.62 | 0.52 | 5.01 | 1.1
TCTTGTTGATCAATAGAGGTTAAGAAAGTGCGCT | 1.09 | 0.58 | 0.28 | 0.766 | 1.48 | 1.58 | -0.22 | 1.69 | 0.411
AGAATGAGGTTATTAAGACCAGGGAATTGCGGTC | 0.935 | 1.24 | 0.733 | 1.64 | 1.91 | 2.17 | 0.47 | 1.69 | 0.915
AGTCAAAGTTCAGGACGAGGTAACGGAAAGCACG | 3.17 | 4.69 | 4.86 | 2.73 | 2.96 | 3.79 | 1.74 | 2.86 | 1.79
TCTATTGGTTGATTAGGGCAACCGAAACAGCGGA | 0.698 | 0.341 | 0.499 | 0.712 | 0.317 | 0.871 | 0.352 | 0.547 | 0.054
ATATGTAGGTTAGCTGGGGTCAGTCAGACTAGGC | 3.61 | 3.36 | 2.88 | 0.894 | 3.64 | 5.02 | 2.36 | 4.52 | 2.29
CCTTACGGGTCACGAGGTTATAGCTCGACGAGCG | 3.93 | 6.04 | 5.15 | 1.74 | 6.98 | 3.73 | 0.989 | 5.07 | 1.76
CGTCCAAGGTCATTGCTAGGTCAGTGAAAGCATT | 4.96 | 7.64 | 6.66 | 4.51 | 5.45 | 4.38 | 3.31 | 5.53 | 4.55
TGTGAAAGTTCAAAGGTAACGTAAGTATCCACAC | 3.75 | 5.88 | 5.56 | 4.17 | 7 | 3.13 | 0.137 | 4.88 | 3.9
CCTTACGGGTCACTCCAGGTTATTGCATCGGAGT | 3 | 4.17 | 3.98 | 1.4 | 3.97 | 4.94 | 0.878 | 4.46 | 1.95
TCTTGTAGATCAAGCAGGTCAAGAAAGCCTGAGT | 2.28 | 1.43 | 1.35 | 0.714 | 1.66 | 2.01 | 0.223 | 2.28 | 0.53
ATCTCTAGGTAGCCAAGTTCAGTGAATGCCGAAC | 0.866 | 0.375 | 0.381 | 0.591 | 0.0776 | 0.48 | 0.337 | 2.24 | 2.15
ATCCCTAGGTAAGACTCAGTTCAGTGAAGAACGC | 0.754 | -0.0118 | -0.0617 | 0.567 | 0.0289 | 0.832 | 1 | 1.05 | 1.07
CCTTACGGGTCATGGTTATAGCACGGGTGGTACG | 3.03 | 4.4 | 3.82 | 0.187 | 4.81 | 2.67 | -0.082 | 3.23 | 0.582
CGACCAAGGTCAATGCTAGGTCAGTGAAAGCATT | 4.82 | 7.46 | 6.84 | 3.44 | 5.73 | 4.18 | 2.25 | 4.69 | 2.89
AGAATGAGGTTATTGAGATCAGGGAATTGCGGTC | 1.07 | 1.43 | 0.831 | 2.21 | 2.16 | 2.45 | 1.01 | 3.35 | 1.28
CCTACTGGGCCATCAGGTCAGTGATATCAACGTT | 2.46 | 1.18 | 1.57 | -0.413 | 0.552 | 2.19 | 1.78 | 0.21 | 0.319
CGGCCAAGGTCAATGCTAGGTCAGTGAAAGCATT | 4.9 | 7.57 | 6.96 | 3.65 | 5.16 | 4.29 | 2.46 | 4.95 | 2.22
ATATGTAGGTTACATCCGGGGCATTCAGGCTATG | 1.23 | 1.76 | 1.3 | 0.51 | 1.12 | 1.83 | 0.704 | 1.23 | 0.977
CCCACTGGGCCATCAGGTCATTGATATCAACGTT | 2.77 | 2.09 | 1.65 | -0.268 | 1.3 | 3.22 | 3.16 | 1.89 | 1.66

Sequence | PBM binding z-score [1] | PBM binding z-score [2] | PBM binding z-score [3] | PBM binding z-score [4] | PBM binding z-score [5] | PBM binding z-score [6] | PBM binding z-score [7] | PBM binding z-score [8] | PBM binding z-score [9]
TAGCCTAGCTCATGCGGGCCAGTATAGTGTCGGC | -1.08 | -0.81 | -0.912 | -1.45 | -0.694 | -1.65 | -1.25 | -1.1 | -0.887
CTCGAAAGGTCGGTTGACGTGAGTATACGGATAA | 1.53 | 2.54 | 2.8 | 1.06 | 2.29 | 1.21 | -0.605 | 1.02 | 0.501
CGTCCAAGGGCAAGGTCAGTGAAAGAGACTCGAA | 3.82 | 3.23 | 4.43 | 1.07 | 2.23 | 2.9 | 1.11 | 1.59 | 1.21
CGTCCAAGGTCAAATGTCAGTGAAGAGATGACGG | 4.41 | 6.58 | 7.15 | 3.82 | 6.77 | 4 | 2.21 | 4.67 | 2.75
ATCTCTAGGTAAAGTTCTGTGAAAGATCGATAGA | -0.0506 | 0.0649 | 0.264 | 0.162 | -0.238 | 0.488 | 0.369 | 0.335 | 0.0394
TCTATTAGTTGAAGGGTAACCGACGAGTCCGTTT | 0.751 | 0.464 | 0.398 | 1.95 | 0.736 | 0.32 | 0.529 | 1.2 | 1.44
ATAATGAGGTTATTAAGATCAGGGAATTGCGGTC | 0.912 | 1.39 | 1.21 | 2.09 | 1.88 | 2.3 | 0.964 | 2.88 | 1.8
TCAGACGGGTGAAGGTAACTCAGGTACGCAGTCG | 0.122 | 0.19 | 0.0578 | 0.65 | 0.866 | 1.28 | -0.229 | 0.218 | -0.187
GCTAACGGGTCAAAGGTTATAGCATGAATAGAAT | 3.09 | 6.57 | 4.55 | 1.87 | 8.85 | 3.65 | -0.286 | 4.9 | 1.33
TGAATGTGGTTAAAGATCAGGGAACGTGGCGTCG | -0.107 | 0.0115 | -0.196 | -0.526 | 0.126 | -0.141 | -0.0512 | -0.219 | -0.00679
ATCTCTAGGTAAAGTTCAGTGGAAGATCGATAGA | 2.55 | 2.03 | 2.47 | 1.74 | 1.11 | 1.3 | 0.319 | 1.44 | 2.23
ATCTCTAGGGAACAAGTTCAGTGAAAGAGAGGAC | 1.49 | 0.977 | 1.13 | 0.71 | 0.649 | 0.823 | 0.263 | 1.48 | 2.43
GGAATGAGGGCAAAGTTGATAGCATCTGTCGACG | 1.42 | 2.19 | 1.83 | 2.73 | 2.31 | 1.89 | 0.391 | – | 1.75
TCTTGTAGAACAATAGAGGTTAAGAAAGTGCGCT | 1.19 | 0.879 | 0.347 | 0.757 | 1.42 | 1.53 | -0.547 | 1.65 | 0.225
TGAATGAGGTTATCAGATCAGGGAACGTTGCAAA | 0.317 | 1.62 | 1.06 | 0.731 | 1.99 | 2.02 | 0.233 | – | 0.273
CAAACTGGGTCACCGGAAGGTCAAAGTCCGCATG | 5.45 | 8.27 | 7.08 | 0.907 | 6.37 | 4.2 | 1.61 | 5.93 | 2.92
GCTGCTAGGTAAACTGATGGTCAGCTAAAGCTCG | -0.0474 | -0.174 | -0.241 | -0.0334 | -0.342 | -0.142 | -0.754 | -0.576 | -0.973
GCTATTAGTTGAAAGGTCAACCGAATGATTCTCG | 5.01 | 6.07 | 5.57 | 1.88 | 7.11 | 3.83 | 1.41 | 4.71 | 2.06
ATACCAAGATGATCGTGAGGTCGTTGATACTAAC | 1.17 | 0.596 | 0.434 | 0.473 | 0.929 | 2.39 | 1.81 | 1.78 | 2.77
TCATATAGGTAAATGCTAGGTGAAAGTTCGATCT | 1.2 | 0.926 | 0.552 | 1.97 | 1.35 | 1.75 | 0.835 | 1.22 | 0.742
GCGACTGGGGCATAGCAGGTTACCATAAGGTTGG | 1.04 | 0.402 | 0.629 | -0.432 | 0.456 | 2.44 | -0.122 | -0.336 | -0.335
AGAATGAGGTTATGATCAGGGAAACAGAATACAT | 0.715 | 1.74 | 1.11 | 1.02 | 2.16 | 2.44 | 0.714 | 1.11 | 0.317
CATAGAGGGTCAGCTAGGCCAGAGTAGGGACGGC | 3.06 | 3.83 | 4.33 | 0.356 | 3.3 | 2 | 0.171 | 2.69 | 0.395
GCTATTAGTTTAAAGGGCAACCGAATGATTCTCG | 2.38 | 1.36 | 1.44 | 1.56 | 1.05 | 0.923 | 0.375 | 0.65 | 0.916
TAGACAGGGTCAAAGGCCAGAGTACGAATGTCGA | 3.3 | 5.52 | 4.86 | 2.49 | 6.9 | 3.23 | 0.292 | 4.73 | 2.18
ACTATTAGTTGTCTTAGGGCAACCGATACGACGC | 0.406 | 0.149 | 0.589 | 0.518 | 0.061 | 1.03 | 0.603 | -0.0128 | 0.0368
